High-throughput results deposited in PubChem BioAssay by National Center for Advancing Translational Sciences (NCATS).
FEN1 inh – human FEN1 inhibition | 390,000 compounds, 0.35% hits | AID 588795 | Potency, µM (titrated, usually from 114 µM), inactives show at the highest dose activity change, negative = inhibition, hits mostly inhibitors | P39748 | Recombinant FEN1 flap cleavage, fluorescence, 15 min; note: % is set by controls: 0 for no effect and ±100 for the full control effect; nearly all actives have a fitted effect of over 65% in size
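Enzyme 10 nM, 15 min RT preincubation with compound; start with substrate 50 nM final; reads at 0 and 15 min; qHTS titration, four-parameter Hill fit.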
Pol iota inh – blocks human DNA polymerase iota activity. Pol iota fluorescent replication assay, 10 min. Potency, µM (titrated, usually from 115 µM), for inactives: at the top dose activity, negative = inhibition, usual class: inhibitors. 390,000 compounds, 1% hits
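Pol iota at 10 nM preincubated 15 min with compounds at room temperature; reaction started with fluorescent substrate, 50 nM final. Fluorescence read kinetically at 0 and 10 min; buffer-only wells as negative control.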
Pol beta inh – inhibitors of human DNA polymerase beta | P06746 | Pol beta primer extension/strand displacement, fluorescence kinetic | 340,000 compounds, 1.3% hits | Potency, µM (series often up to 114 µM), inactives show top-dose activity change, negative = inhibition, most hits filed as inhibitors; note: % is set by controls: 0 for no effect and ±100 for the full control effect
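Preincubation: enzyme (10 nM) with compound, 15 min, RT. Reaction: substrate added to 50 nM final. Reads: 0 and 10 min. Analysis: normalized, Hill fit.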
WRN helicase inh – inhibitors of human WRN helicase | Q14191 | WRN helicase unwinding, fluorescent forked duplex, kinetic | Potency, µM (highest dose often 114 µM), without a hit: at the highest dose activity change, negative = inhibition, most hits filed as inhibitors | 360,000 compounds, 0.46% hits; note: % is set by controls: 0 for no effect and ±100 for the full control effect; nearly all actives have a fitted effect of over 55% in size
Target sequence (Q14191 whole entry, looked up): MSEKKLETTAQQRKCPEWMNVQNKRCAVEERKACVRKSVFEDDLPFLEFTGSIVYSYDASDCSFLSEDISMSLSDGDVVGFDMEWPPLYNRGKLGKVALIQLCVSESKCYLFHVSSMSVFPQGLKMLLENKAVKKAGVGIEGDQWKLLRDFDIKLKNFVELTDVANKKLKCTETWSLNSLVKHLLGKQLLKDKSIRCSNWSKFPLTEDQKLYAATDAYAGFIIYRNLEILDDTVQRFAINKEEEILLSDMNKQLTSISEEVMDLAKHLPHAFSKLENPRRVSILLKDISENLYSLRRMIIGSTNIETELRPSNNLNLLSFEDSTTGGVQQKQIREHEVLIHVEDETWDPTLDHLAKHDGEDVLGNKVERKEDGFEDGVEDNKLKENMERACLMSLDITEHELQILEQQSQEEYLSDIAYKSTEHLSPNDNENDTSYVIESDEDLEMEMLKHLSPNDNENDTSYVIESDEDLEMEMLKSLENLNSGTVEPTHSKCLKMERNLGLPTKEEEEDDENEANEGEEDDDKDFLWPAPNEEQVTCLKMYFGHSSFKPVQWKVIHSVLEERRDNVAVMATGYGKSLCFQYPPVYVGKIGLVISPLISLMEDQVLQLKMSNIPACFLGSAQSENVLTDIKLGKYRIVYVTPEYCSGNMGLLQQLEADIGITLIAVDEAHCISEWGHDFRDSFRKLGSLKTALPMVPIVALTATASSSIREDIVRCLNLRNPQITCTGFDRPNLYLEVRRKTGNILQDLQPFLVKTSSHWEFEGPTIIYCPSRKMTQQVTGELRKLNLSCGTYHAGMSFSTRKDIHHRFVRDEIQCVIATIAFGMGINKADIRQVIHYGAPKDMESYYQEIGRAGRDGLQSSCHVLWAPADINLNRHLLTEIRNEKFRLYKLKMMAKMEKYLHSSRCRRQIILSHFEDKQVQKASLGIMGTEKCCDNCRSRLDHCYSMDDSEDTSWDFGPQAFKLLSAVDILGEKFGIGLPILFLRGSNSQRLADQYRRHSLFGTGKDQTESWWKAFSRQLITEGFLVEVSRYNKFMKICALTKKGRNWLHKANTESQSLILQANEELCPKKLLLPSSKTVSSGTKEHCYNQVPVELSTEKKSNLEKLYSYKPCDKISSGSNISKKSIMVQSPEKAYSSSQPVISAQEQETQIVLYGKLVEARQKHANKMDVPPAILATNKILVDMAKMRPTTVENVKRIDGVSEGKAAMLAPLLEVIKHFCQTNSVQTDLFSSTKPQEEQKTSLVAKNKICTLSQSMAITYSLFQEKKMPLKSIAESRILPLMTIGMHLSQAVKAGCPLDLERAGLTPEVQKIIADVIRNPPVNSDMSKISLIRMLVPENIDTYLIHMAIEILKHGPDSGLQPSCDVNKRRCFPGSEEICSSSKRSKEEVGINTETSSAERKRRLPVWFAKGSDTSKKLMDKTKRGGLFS
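WRN at 20 nM final was preincubated with compound for 15 min at room temperature; reaction started with 100 nM forked duplex oligonucleotide carrying fluorophore and quencher plus 2 mM ATP (final). Unwinding followed kinetically by red fluorescence (ex 525/em 598 nm).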
POLK inh – blocks human DNA polymerase kappa activity; 400,000 compounds, 0.53% hits; Potency, µM (top dose mostly 107 µM), for the others: top-dose activity, negative = inhibition, actives largely listed as inhibitors; purified Pol kappa, fluorescent DNA synthesis assay, 10 min; AID 588579; Q9UBT6; note: % is set by controls: 0 for no effect and ±100 for the full control effect
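First, compounds were pin-transferred onto 10 nM Pol kappa. After 15 min at room temperature, substrate was added to 50 nM final. Fluorescence was then measured kinetically at 0 and 10 min.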
POLH inh – inhibitors of human DNA polymerase eta. 390,000 compounds, 1.2% hits. Q9Y253. Potency, µM (doses to about 114 µM), inactives show at the top dose activity change, negative = inhibition, most hits filed as inhibitors. recombinant Pol eta, fluorescent DNA replication assay; note: % is set by controls: 0 for no effect and ±100 for the full control effect
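Pol eta (10 nM) was preincubated with compounds for 15 min at room temperature, after which fluorescent replication substrate (50 nM final) was added to start the reaction. Fluorescence was read kinetically at 0 and 10 min.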
An asterisk follows results filed as active; ? = inconclusive; / = not tested or not shown; [ ] = remark or other dose. Only some compounds are listed: those with a hit (about 2.4% of all), similar ones and a draw of the others. Calls come from the whole dose curve; as a rule, active = well fitted curve in the direction sought with a large enough effect; inconclusive = small, poorly fitted or top-dose-only effect, or another doubt; inactive = no such curve, though single readings can be large; an effect the other way counts as inactive or inconclusive. Potency is the fitted concentration of half-maximal effect.

SMILES | FEN1 inh | Pol iota inh | Pol beta inh | WRN helicase inh | POLK inh | POLH inh
O=C(CCc1nc2sc3c(c2c(=O)[nH]1)CCCC3)NCCc1ccc(F)cc1 | -2% | ? | 22µM* | -12% | -17% | ?
COc1ccccc1-c1ccc2ncnc(Nc3ccccc3)c2c1 | / | / | / | / | -5%[60.1 µM] | /
O=C(O)c1cc(N/N=C/c2ccc(N3CCOCC3)s2)ccc1Cl | ? | 13µM* | 32µM* | ? | 28µM* | 11µM*
COc1cc(OC)cc(C(=O)O/N=C(\N)c2ccccn2)c1 | -5% | 19% | -2% | 7% | 9% | -5%
O=C(/C=C/c1ccc(Br)o1)OCc1nc2ccsc2c(=O)[nH]1 | 79µM* | 10µM* | / | 14µM* | 10µM* | 0.79µM*
COCCN1C(=O)Cc2c1nc(N)c1c(N)nc(N3CCN(c4ccc(F)cc4)CC3)c(C#N)c21 | 13% | ? | 30% | -11% | -9% | -20%
O=c1c(OC2OC(CO)C(O)C(O)C2OC2OC(CO)C(O)C(O)C2OC2OC(CO)C(O)C(O)C2O)c(-c2ccc(O)c(O)c2)oc2cc(O)cc(O)c12 (stereo not given) | -25% | 50µM* | ? | -7% | 56µM* | ?
COc1ccccc1CCNC(=O)C(=O)NCC(c1cccnc1)N1CCN(c2ccccc2)CC1 (stereo not given) | 2% | 1% | 17% | / | 1% | -6%
COc1ccc(C(=O)COC(=O)CCNS(=O)(=O)c2ccccc2)c(OC)c1 | -11% | 50µM* | / | 0%[11.6 µM] | -22% | ?
Cc1oc2c(c1C(=O)c1ccccc1)C(=O)C(=O)c1ccccc1-2 | -7% | 0.89µM* | 56µM* | ? | -10% | 20µM*
O=c1nc(/C=C/c2cccn2-c2ccc([N+](=O)[O-])cc2)cc(C(F)(F)F)[nH]1 | -19% | 40µM* | ? | ? | 89µM* | 45µM*
CCNC(=O)c1ccc2nc(-c3ccccc3)c(-c3ccccc3)nc2c1 | 6% | 2% | / | / | -13% | /
Cc1ccc(C)n1-c1ccc(C(=O)NN)cc1 | 8% | 16µM* | 13% | -11%[57.1 µM] | ? | -14%
COC1=C(Nc2ccc(OC)cc2)C(=O)c2ccccc2C1=O | -15% | ? | ? | -10%[57.1 µM] | -5% | -8%
Cc1nc(N=Nc2cc([N+](=O)[O-])ccc2Cl)c(COP(=O)(O)O)c(C=O)c1O | / | / | / | / | 27µM* | /
CNc1ccc(C=C2c3ccccc3-c3ccccc32)cc1 | -22% | 10% | / | / | -11% | /
Cc1ccc(S(=O)(=O)N2CCN(c3nc(-n4ccnc4)nc4ccccc34)CC2)cc1 | -13% | ? | / | / | -6% | /
COC(=O)/C(C#N)=C/c1ccc(-c2ccc(S(N)(=O)=O)cc2)o1 | -4% | 37% | -19% | -20% | -16% | -5%
COc1cc(/C=C/[N+](=O)[O-])ccc1OCc1cccc(C(=O)O)c1 | 50µM* | ? | 32µM* | 20µM* | 25µM* | 32µM*
CCOc1cc(C2CC(=O)N3CN(C4CCCCC4)CSC3=C2C#N)ccc1O (stereo not given) | ? | 35µM* | -17% | 6% | -29% | -13%
C=CCOc1cccc(/C=C2\C(=O)N(Cc3ccc(C)cc3)C(C)=C2C(=O)OC)c1 | -20% | -8% | ? | -9% | -5% | -7%
CCC(CC)C(=O)N1CCc2cc(OC)c(OC)cc2C1COc1ccc2c(C)cc(=O)oc2c1 (stereo not given) | -4% | 24% | 15% | / | 0% | -21%
C/C=C1\C2C=C(C)C[C@@]1(N)c1ccc(=O)[nH]c1C2 | / | / | / | / | -9%[60.1 µM] | /
O=C(/C=C/c1ccc(F)cc1)NCc1ccco1 | 0% | ? | 56µM* | -17% | -34% | ?
COc1ccc(-c2nc(SCC(=O)Nc3ccc4c(c3)OCCO4)c(-c3ccc(F)cc3)[nH]2)cc1 | -16% | ? | 40µM* | / | -26% | -17%
CCCCN1C(=O)/C(=C/C=C2\Oc3ccccc3N2CC)SC1=S | ? | ? | -5% | 50µM* | 5% | ?
